Source: PubChem (National Center for Advancing Translational Sciences (NCATS))
GLS inh: blocks human kidney-isoform glutaminase activity; O94925; GLS enzymatic activity, qHTS titration; Potency, µM (doses to about 45.5 µM), hits mostly inhibitors; actives 0.21% (n = 410,000)
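Two-point fluorescence kinetic (t0, 30 min RT) for hKGA; glutamate detected via glutamate oxidase–HRP–Amplex Red. Substrate: 1 mM L-glutamine solution; buffer 45 mM KH2PO4, pH 8.2.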
VDR inh: inhibitors of human vitamin D receptor | VDR-SRC2-3 peptide fluorescence polarization, 2 h | Potency, µM, actives largely listed as inhibitors | actives 0.93% (n = 400,000) | AID 504847
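Signal is fluorescence polarization, reporting how far test compounds block the interaction of VDR with the SRC2-3 coregulator peptide after a 2 h room-temperature incubation.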
Sfp PPTase inh: inhibitors of Bacillus subtilis Sfp phosphopantetheinyl transferase; Q9F4F7; Biochemical Sfp PPTase activity, qHTS; Potency, µM, most hits filed as inhibitors; actives 3.5% (n = 310,000); AID 1490;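 further: the enzyme is Sfp with the accession as filed and its product quenches rhodamine fluorescence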
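Fluorescence-quenching assay: 15 nM Sfp-PPTase preincubated 15 min at room temperature with compound, then 5 uM rhodamine-CoA and 12.5 uM BHQ-2-labelled YbbR peptide added. Fluorescence (ex 525/em 598 nm) read at start and after 30 min; difference gives rate.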
GCN5L2 inh: GCN5L2 (KAT2A) acetyltransferase inhibition | actives 0.21% (n = 390,000) | Potency, µM (doses to about 58.9 µM), actives largely listed as inhibitors | GCN5L2 HAT assay, ThioGlo1 CoA-SH fluorescence
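Compounds, pin-transferred from DMSO stocks, meet 20nM GCN5L2 for 15 min before the reaction begins with H3(1-25) peptide (75uM) and acetyl-CoA (70uM). Thiol-reactive ThioGlo1 reports CoA release over 20 min at room temperature.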
rTrxR1 inhibitor: inhibitors of rat thioredoxin reductase 1. O89049. recombinant rTrxR1, NADPH fluorescence consumption, selenite substrate. Potency, µM (highest dose often 114 µM), most hits filed as inhibitors. actives 1% (n = 390,000); further: nearly all actives have a fitted effect of over 65% in size
Target sequence (O89049 whole entry, looked up): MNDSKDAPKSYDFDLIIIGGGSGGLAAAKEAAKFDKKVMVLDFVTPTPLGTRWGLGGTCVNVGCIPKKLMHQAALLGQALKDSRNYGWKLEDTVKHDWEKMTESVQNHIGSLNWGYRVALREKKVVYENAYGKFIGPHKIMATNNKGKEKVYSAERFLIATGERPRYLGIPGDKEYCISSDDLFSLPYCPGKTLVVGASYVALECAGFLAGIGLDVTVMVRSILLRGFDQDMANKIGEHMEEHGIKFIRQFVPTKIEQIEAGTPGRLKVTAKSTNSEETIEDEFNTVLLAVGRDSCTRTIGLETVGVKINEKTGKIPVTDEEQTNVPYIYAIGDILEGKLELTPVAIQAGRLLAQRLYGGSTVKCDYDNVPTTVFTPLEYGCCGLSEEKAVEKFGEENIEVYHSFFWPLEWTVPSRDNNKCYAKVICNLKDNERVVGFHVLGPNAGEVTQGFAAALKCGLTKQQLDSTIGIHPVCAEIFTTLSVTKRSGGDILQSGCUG
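Rat TrxR1 (90 nM in the dispensed reagent) was pre-reduced with 400 uM NADPH for 5 min at room temperature, then incubated with compound for 15 min. After 400 uM selenite was added, NADPH fluorescence (Ex 340/Em 450 nm) was followed for 8 min.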
TrxR1 substrate: rat thioredoxin reductase 1 substrate activity | actives 0.01% (n = 390,000) | O89049 | Potency, µM (titrated, usually from 114 µM) | purified TrxR1 substrate turnover, NADPH consumption readout; further: nearly all actives have a fitted effect of over 50% in size
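Rat TrxR1, dispensed at 90 nM, was prereduced with 400 uM NADPH (final) for 5 min at ~22 deg C, then incubated with compound 15 min before 400 uM selenite. A first-read NADPH fluorescence drop versus no-compound background flagged substrates.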
Of the large screens only hits and unclear results are named; the others gave an inactive call. Only some compounds are listed: those with a hit (about 3.8% of all), similar ones and a draw of the others. The call rests on the fitted dose curve; in most records, active means well fitted curve in the direction sought with a large enough effect; inconclusive means small, poorly fitted or top-dose-only effect, or another doubt; inactive means no such curve, though single readings can be large; an effect the other way counts as inactive or inconclusive.

COc1ccc(NC(=O)CCNC(=O)C2CCN(S(=O)(=O)c3ccc(OC)cc3)CC2)cc1	none
O=C(NCc1ccco1)c1c2c(nc3ccccc13)CCC2	Sfp PPTase inh 50.1µM, rTrxR1 inhibitor inconclusive
c1ccc(CNc2ncncc2-c2ccc3c(c2)OCO3)cc1	VDR inh 28.2µM (no result: GLS inh, rTrxR1 inhibitor, TrxR1 substrate)
CCOC(=O)C1=C(C)NC(=O)C1CC(=O)Nc1ccccc1 (stereo not drawn)	Sfp PPTase inh 79.4µM (no result: GLS inh, VDR inh, rTrxR1 inhibitor, TrxR1 substrate)
CCOc1ccc(CNC(=O)c2ccc3nc(CC)c(CC)nc3c2)cc1	none (no result: Sfp PPTase inh)
O=c1oc2c(CN3CCCC3)c(O)ccc2cc1-c1ccccc1	GCN5L2 inh 18µM (no result: Sfp PPTase inh)
O=S(=O)(c1ccc2nc(-c3ccco3)c(-c3ccco3)nc2c1)N1CCOCC1	Sfp PPTase inh 10µM, GCN5L2 inh inconclusive, rTrxR1 inhibitor 3.98µM
CC1=C(C)CC2C(=O)N(Cc3ccccc3)C(=O)C2C1 (stereo not drawn)	none
S=C(c1nc2ccccc2[nH]1)N1CCOCC1	VDR inh inconclusive, Sfp PPTase inh 25µM
Cn1c(SCC(=O)c2ccccc2)nnc1-c1ccc(O)cc1	Sfp PPTase inh 79.4µM
COc1cc2cc(CN(Cc3nnnn3Cc3ccccc3)CC3CCCO3)c(=O)[nH]c2cc1OC (stereo not drawn)	Sfp PPTase inh 56µM
O=C(CNC(=O)c1ccccc1)OCc1nnc(-c2ccc(Cl)cc2)o1	none
CC(C)CN(C(=O)CN1CCN(c2ccc(O)cc2)CC1)c1c(N)n(CC(C)C)c(=O)[nH]c1=O	Sfp PPTase inh 25µM
O=C(OCC1CCNCC1)c1ccc(F)cc1	none (no result: Sfp PPTase inh, GCN5L2 inh)
COc1cc2c(cc1OC)C(c1cc3cc4c(cc3[nH]c1=O)OCO4)N(C(=O)C1CC1)CC2 (stereo not drawn)	Sfp PPTase inh 39.8µM
C/C(=N\NC(=O)C(C)Oc1ccc([N+](=O)[O-])cc1)c1ccccn1 (stereo not drawn)	none
CCOC(=O)N1CCN(c2cc(N)c([N+](=O)[O-])cc2F)CC1	none
CC(=O)c1ccc(Nc2nc(C)cc(C)n2)cc1	none
CC[C@@H](C)[C@H](NC(=O)OCc1ccccc1)c1nnc([C@@H](NC(=O)OCc2ccccc2)[C@@H](C)CC)o1	none
C=CCN1C(=O)C(C)(C)Nc2ccccc21	none
